The text below walks through data of the supplement of paper PMC9177965.

Structures are written as SMILES.

The test system of test [1] is HT29 RNF43 G659fs (RNF43 659mut, CRISPR-edited). Nature of the test: cell viability activity relative to DMSO (negative = inhibition); higher = more viable cells (less growth inhibition). Conditions: 5 µM; 96 h. As for the experimental part:
(§1)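 Broad Repurposing Library primary screen at a single dose of 5 uM. HT29 sg-Ctrl and HT29 RNF43 G659fs CRISPR-edited isogenic cells were seeded at 2500 cells/well in 384-well plates in duplicate and treated for 96 h. Viability was read by CellTiter-Glo and reported as % activity relative to DMSO, with MG132 as the positive control (negative = growth inhibition).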

Test [2] relates to HT29 sg-Ctrl (RNF43 wildtype). Described as above. Conditions: 5 µM; 96 h. The method, then: as §1

With `CC1(C)CC(=O)c2c(C(F)(F)F)nn(-c3ccc(C(N)=O)c(N[C@H]4CC[C@H](O)CC4)c3)c2C1`, the cell viability activity in test [1] was -86.4%; in test [2] it was -78.4%.
The matching figures for `COc1cccc(-c2cc(F)ccc2[C@H]2Cc3nc(N)nc(C)c3C(=O)N2)n1`: -82.4% and -81.1%.
Turning to `CN(C)CCCC(=O)Nc1ccc(C(=O)Nc2cccc(Nc3ncc(Cl)c(-c4c[nH]c5ccccc45)n3)c2)cc1`, the cell viability activity is -70.8% in test [1] and -78.1% in test [2].
Turning to `CNC(=O)c1nn(C)c2c1C(C)(C)Cc1cnc(Nc3ccc(N4CCN(C)CC4)cc3)nc1-2`, the cell viability activity in test [1] was -66.2%; in test [2], -74.1%.
With `Cc1cccc(-c2[nH]c(C(C)(C)C)nc2-c2ccc3c(c2)OCO3)n1`, the results for the cell viability activity in test [1] and in test [2] were -79.2% and -50.7%, respectively.
The matching figures for `Cc1nc2ccccc2n1Cc1ccc(Cl)cc1`: -60.5% and -39.4%.
The matching figures for `C=C1C(=O)O[C@H]2[C@H]1CC/C(C)=C/CC[C@@]1(C)O[C@@H]21`: -28.1% and -6.73%.
On the same counts, the results for `Nc1ccccc1NC(=O)c1ccc(CNc2nccc(-c3cccnc3)n2)cc1` are -87.7% and -77%.
As for `c1cc(-c2cnn3cc(-c4ccc(N5CCNCC5)cc4)cnc23)c2cccnc2c1`, the cell viability activity in test [1] was -97.7%; in test [2], -96.2%.
Consider `Fc1cc(-c2cccc3ncc(-c4cnn(C5CCNCC5)c4)nc23)cc(F)c1CN1CCOCC1`, for which the cell viability activity was -93.7% in test [1] and -92.4% in test [2].
The matching figures for `CN(C)Cc1ccc(S(=O)(=O)n2ccc(/C=C/C(=O)NO)c2)cc1`: -72.5% and -64.6%.
On the same counts, the results for `O=C(O)c1ccc(-n2nc(-c3ccccc3O)nc2-c2ccccc2O)cc1` are -27.9% and -27.1%.
On the same counts, the results for `C[C@]12CC[C@@H]3c4ccc(O)cc4C[C@@H](CCCCCCCCC[S+]([O-])CCCC(F)(F)C(F)(F)F)[C@H]3[C@@H]1CC[C@@H]2O` (stereo partly specified) are -38.7% and -38.5%.
For `COc1cccc(OCCCN)c1-c1cc(Nc2cnc(C#N)cn2)n[nH]1`, the results for the cell viability activity in test [1] and in test [2] were -78.2% and -86.9%, respectively.
The matching figures for `CC1=C(C(=O)OC2CCCCC2)C(c2ccc([N+](=O)[O-])cc2)C2=C(CC(C)(C)CC2=O)N1` (stereo unspecified): -27.1% and -15.6%.
Regarding `Cc1noc2c1-c1ccccc1C(c1ccc(Cl)cc1)=N[C@H]2CC(N)=O`, the cell viability activity in test [1] is -53.9%; in test [2] it was -57.7%.
On to `CCOc1ccc(Cc2nccc3cc(OCC)c(OCC)cc23)cc1OCC`, for which the cell viability activity in test [1] is -32.7%; in test [2], -25.2%.
The matching figures for `CN1CCCN=C1COC(=O)C(O)(c1ccccc1)C1CCCCC1` (stereo unspecified): -55.3% and -50.3%.
Turning to `CN[C@H]1CN(c2ccc3c(=O)c(C(=O)O)cn(-c4nccs4)c3n2)C[C@@H]1OC`, the cell viability activity in test [1] is -60.3%; in test [2], -30.9%.
On the same counts, the results for `CCN(CC)CCNc1ccc(CO)c2sc3ccccc3c(=O)c12` are -23.1% and -27.7%.
As for `COc1ccc(F)c(F)c1C(=O)c1cnc(NC2CCN(S(C)(=O)=O)CC2)nc1N`, the cell viability activity was -69% in test [1] and -65.9% in test [2].
On the same counts, the results for `Clc1ccc2c(c1)CCc1cccnc1C2=C1CCNCC1` are -39.8% and -28.4%.
Take `CCN(CC)c1ccc(C(=C2C=CC(=[N+](CC)CC)C=C2)c2ccccc2)cc1`: the figures for the cell viability activity in test [1] and in test [2] were -97.7% and -97.2%, respectively.
In the case of `COc1ccc(NC(=O)c2ccc(-c3ccc(-c4noc(C)n4)cc3C)cc2)cc1OCCN(C)C`, the cell viability activity in test [1] was -93.7%; in test [2], -90.6%.
The matching figures for `O=C(O)C[C@H](O)C[C@H](O)/C=C/c1c(C2CC2)nc2ccccc2c1-c1ccc(F)cc1`: -25.1% and -8.8%.
As for `CNCc1ccc(-c2cc(-c3nc(-c4ccc(S(=O)(=O)C(C)C)cc4)cnc3N)on2)cc1`, the cell viability activity was -78.3% in test [1] and -74.5% in test [2].
On the same counts, the results for `Nc1c2ccccc2nc2ccccc12` are -86.1% and -86.8%.
As to `CN1CCN(S(=O)(=O)c2ccc(-c3cnc(N)c(C(=O)Nc4cccnc4)n3)cc2)CC1`, the cell viability activity in test [1] is -46.3%; in test [2], -40.9%.
As to `O=C(c1ccc(F)c(F)c1Nc1ccc(I)cc1F)N1CC(O)([C@@H]2CCCCN2)C1`, the cell viability activity in test [1] was -86.8%; in test [2], -88.9%.
The matching figures for `CCCCCCCC[N+](C)(C)Cc1ccccc1`: -22.5% and -16.8%.
The matching figures for `Oc1ccc(CC2NCCc3cc(O)c(O)cc32)cc1` (stereo unspecified): -63.7% and -66.3%.
On the same counts, the results for `COc1ccc2[nH]c3c(-c4cccc5ccccc45)nccc3c2c1` are -69.1% and -60.2%.
As for `CC(C)C[C@H](NC(=O)CNC(=O)c1cc(Cl)ccc1Cl)B(O)O`, the cell viability activity in test [1] was -94.3%; in test [2], -89.7%.
As to `CN[C@H](C(=O)N[C@H](C(=O)N(C)[C@H](/C=C(\C)C(=O)O)C(C)C)C(C)(C)C)C(C)(C)c1ccccc1`, the cell viability activity in test [1] is -56.6%; in test [2], -33.2%.
The matching figures for `CN(C)C/C=C/C(=O)Nc1cccc(C(=O)Nc2cccc(Nc3ncc(Cl)c(-c4c[nH]c5ccccc45)n3)c2)c1`: -91.7% and -94.7%.
For the compound `CC(C)n1nc(-c2ccc3oc(N)nc3c2)c2c(N)ncnc21`, the cell viability activity was -74.9% in test [1] and -52.5% in test [2].
On the same counts, the results for `Nc1nc(Nc2ccc(S(N)(=O)=O)cc2)nn1C(=O)c1c(F)cccc1F` are -23.1% and -26.5%.
The matching figures for `CCCCCCCCCc1ccc(OCCOCCOCCOCCOCCOCCOCCOCCOCCO)cc1`: -55.9% and -22.3%.
